eLon inh = inhibits E. coli Lon protease; purified E. coli Lon protease, fluorescence polarization; actives 0.42% (n = 360,000); inhibition, % at 7.94 µM; in the data active means inhibition above about 13%, passing the limit was not always enough;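 further: 0% = enzyme with probe and DMSO and 100% = no enzyme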
BCLXL inh = inhibitors of human Bcl-xL; Q07817; actives 0.7% (n = 320,000); inhibition, % at 10.9 µM; GST-Bcl-xL / FITC-Bim BH3 peptide fluorescence polarization;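 active means inhibition above the mean of all tested compounds plus 3 SD, cutoff set per campaign, cut at about 30% in these data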;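 further: 0% = DMSO wells and 100% = unlabeled Bim-BH3 peptide competitor; inhibitors lower millipolarization by displacing the labeled peptide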
MEX-5 binding = C. elegans MEX-5 TCR-2 RNA binding activity. MEX-5/FITC-TCR2 RNA binding, fluorescence polarization; active compounds read low. actives 0.38% (n = 300,000). activity score (negative = inhibition of binding), % at 10 µM. Q9XUB2. AID 1832;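 active means inhibition past about -25% in most replicates, and total fluorescence under double the plate's negative control median, limit read from the data; inconclusive means replicates evenly split on the limit, or fluorescence at least double controls; inactive means too little inhibition in most replicates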;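 further: 0% = DMSO and -100% = 5 µM competing unlabeled TCR2 RNA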
GLD-1 TGE inh = GLD-1-TGE RNA interaction inhibition (C. elegans). inhibition, % at 5.96 µM. purified GLD-1 + fluorescein TGE RNA, fluorescence polarization. Q17339. actives 0.44% (n = 320,000);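 active means percent inhibition above a per-plate cutoff, the plate mean of test compounds plus 3 SD, cut at about 30% in these data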;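 further: 0% = DMSO wells with GLD-1 and probe and 100% = wells lacking GLD-1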
Target sequence (Q17339 whole entry, looked up): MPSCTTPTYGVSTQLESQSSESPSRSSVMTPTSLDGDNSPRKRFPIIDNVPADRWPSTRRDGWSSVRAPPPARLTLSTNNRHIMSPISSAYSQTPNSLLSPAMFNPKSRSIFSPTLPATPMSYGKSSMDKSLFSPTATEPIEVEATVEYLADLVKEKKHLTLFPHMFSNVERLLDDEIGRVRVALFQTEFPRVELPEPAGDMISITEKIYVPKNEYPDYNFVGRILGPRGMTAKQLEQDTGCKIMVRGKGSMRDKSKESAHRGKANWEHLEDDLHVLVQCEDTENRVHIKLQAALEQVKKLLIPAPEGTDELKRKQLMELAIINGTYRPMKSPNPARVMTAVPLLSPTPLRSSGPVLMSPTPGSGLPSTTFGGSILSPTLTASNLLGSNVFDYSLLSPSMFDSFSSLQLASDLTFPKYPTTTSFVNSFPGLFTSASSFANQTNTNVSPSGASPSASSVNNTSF
MCL1-BIM inh = MCL1-BIM-BH3 interaction inhibition (human); Q07820; GST-MCL1 / FITC-Bim-BH3 fluorescence polarization; inhibition, % at 10.9 µM; actives 0.68% (n = 320,000); AID 2057;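 active means inhibition above the mean inhibition of all tested compounds plus 3 SD, set per campaign, cut at about 40% in these data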;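 further: 0% = DMSO wells and 100% = unlabeled Bim-BH3 peptide control; higher means more loss of mP so more displacement of Bim peptide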
E coli Lon conf = E. coli Lon inhibition confirmation; inhibition, % at 7.94 µM; shares compounds with eLon inh; actives 31% (n = 1,400); purified E. coli Lon, fluorescence polarization; in the data active means inhibition above about 16%;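 further: 0% = enzyme with probe and DMSO and 100% = no enzyme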
The depositor's hits bear a star; u = inconclusive; x = no result shown; + = active, no number. In the library only some 1.4% were active in any assay of this set; here they are far more common.

SMILES | eLon inh | BCLXL inh | MEX-5 binding | GLD-1 TGE inh | MCL1-BIM inh | E coli Lon conf
Cc1cccc(C)c1C(O)c1ncc(-c2cccc(F)c2)[nH]1 (stereo unspecified) | 1 | x | x | x | x | x
CC(C)COc1cccc(C(=O)Nc2ccc(S(=O)(=O)N3CCOCC3)cc2)c1 | -2 | 0 | -2 | 8 | 4 | x
CC(NC(=O)Nc1cccc(Cl)c1)C(c1cccs1)N1CCCC1 (stereo unspecified) | -5 | 6 | 0 | 5 | 0 | x
COC(=O)C1=C(C)NC(=S)N(C(C)=O)C1c1ccccc1 (stereo unspecified) | 17* | -1 | 0 | -2 | 9 | 21*
COc1ccc(C(NC(=O)C2CCN(Cc3ccc(Oc4ccccc4)cc3)CC2)c2ccccc2C)cn1 (stereo unspecified) | 15* | x | x | x | x | -7
CCCCC(c1nc2ccccc2[nH]1)n1c(=O)c(-c2ccccc2)nc2cc(C)c(C)cc21 (stereo unspecified) | 4 | x | x | x | x | x
CC1(C)N=C(N)N=C(N)N1c1cccc(C#N)c1 | -9 | x | x | x | x | x
O=C1NC[C@H](CCCCN2C[C@@H](Cc3ccccc3)N(Cc3ccccc3)C(=O)C2=O)N(CCC2CCCCC2)C1=O | -5 | x | x | x | x | x
COc1ccc(S(=O)(=O)NC(=O)C2(C)CCN2C(=O)CCC2CCCC2)cc1OC (stereo unspecified) | -7 | x | x | x | x | x
Cc1ncc([N+](=O)[O-])n1CC(=O)Nc1ccc(F)c(Cl)c1 | -5 | 2 | 2 | -7 | 11 | x
COc1cc2c(C#N)c(N3CCc4ccccc4C3)nc(N)c2c(N)n1 | 56* | 23 | 0 | 16 | 30 | -16
CCN(CC)c1ccc(N=C2C=CC(=O)C=C2NC(C)=O)cc1 | 38* | x | x | x | x | -11
Cc1ccc(C)c(C(=O)C(C)Sc2nc3nn(-c4ccccc4)c(=O)c-3c3n2CCCCC3)c1 (stereo unspecified) | -6 | 3 | 0 | 1 | 2 | x
CCc1cccc(C)c1NC(=O)c1ccccc1 | -1 | -1 | -4 | 6 | -1 | x
Cc1ncc(CO)c(/C=N/NC(=O)c2ccc(Br)cc2)c1O | x | 11 | 0 | 15 | 12 | x
O=C(CCl)N1c2ccccc2Oc2ccc3ccccc3c21 | + | x | x | x | x | 24*
Cc1ccc(NC(=S)NCc2ccc(Cl)cc2)c(C)c1 | 17* | 3 | 6 | 0 | 13 | -47
COc1c(Br)cc(/C=N/n2c(-c3ccccc3)n[nH]c2=S)c(O)c1Br | 19* | -7 | 0 | 7 | 11 | -11
COC(=O)CCC(=O)OC1(C)C(=O)C=C2C=C(C3CC3)N(C(CO)CO)C=C2C1=O (stereo unspecified) | 27* | 10 | 2 | 9 | 9 | 7
CCc1ccc(S(=O)(=O)Nc2ccc(O)c3ccccc23)cc1 | 33 | 6 | -3 | 2 | 11 | x
COC(=O)C(C)Sc1nnc(Cc2cc(=O)[nH]c(=O)[nH]2)n1-c1ccc(Cl)cc1 (stereo unspecified) | 37* | 21 | -15 | 27 | 21 | 8
CCN(CC)C(=O)c1cccc(-c2csc(C(C)(NC(C)=O)c3ccc(OC)cc3)n2)c1 (stereo unspecified) | -7 | x | x | x | x | x
Cc1ccc(S(=O)(=O)N=N/C=C2\C=CC=CN2O)cc1 | -3 | x | x | x | x | x
COc1cccc(CNC(=O)c2ccc(S(=O)(=O)N3CCOCC3)cc2)c1 | 5 | x | x | x | x | x
ON(CCc1ccccn1)CCc1ccccn1 | 38* | x | x | x | x | 25*
SMILES | eLon inh | BCLXL inh | MEX-5 binding | GLD-1 TGE inh | MCL1-BIM inh | E coli Lon conf
Cc1ccc(NC(=O)C2(C)CCN2C2Cc3ccccc3C2)cc1 (stereo unspecified) | 0 | x | x | x | x | x
O=C(Nc1nc2c(Br)cccc2s1)C1CC1 | 23* | 4 | -1 | 1 | -3 | 81*
Cc1ccc(S(=O)(=O)NNC(=O)Nc2cccc(C)c2C)c(C)c1 | 21* | 2 | -2 | 5 | 2 | 2
C/C(=C\c1ccccc1)C(=O)Nc1ccc(S(=O)(=O)Nc2ncccn2)cc1 | 22* | 3 | 0 | 3 | 4 | -18
COC(=O)[C@H](CC(C)C)NC(=O)Cn1cnc2c(SC)nc(N)nc21 | 12* | x | x | 9 | x | 2
COCCn1c2nc(=O)n(-c3ccccc3)c(=O)c-2nc2ccccc21 | + | x | x | x | x | +
CC(C)C[C@@H]1COc2cccc(N3CCC[C@H]3CO)c2S(=O)(=O)N1 | 9 | x | x | x | x | x
O=C(COC(=O)C1CCN(S(=O)(=O)c2cccs2)CC1)c1ccc2c(c1)OCCO2 | 15* | -1 | 1 | -3 | -1 | -2
